Results taken from PubChem BioAssay (EPA / NIEHS).
The source made the active and inactive calls. How the source made its calls: active means hit-call score of the fitted dose curve at least 0.9, where 1 is the maximum; inactive means score below 0.9.

Test: ATG_EGR_CIS: Attagene CIS-FACTORIAL HepG2 Assay for human Early Growth Response 1 (EGR1) (AID 2282938)
Details: HepG2 Attagene CIS-FACTORIAL EGR reporter mRNA; actives raise or lower the signal
Description: ATG_CIS is a cell-based, multiplexed-readout assay that uses HepG2, a human liver cell line, with measurements taken at 24 hours after chemical dosing in a 24-well plate.ATG_EGR_CIS is one of 52 assay component(s) measured or calculated from the ATG_CIS assay. It is designed to make measurements of mRNA induction, a form of inducible reporter, as detected with fluorescence intensity signals by Reverse transcription polymerase chain reaction (RT-PCR) and Capillary electrophoresis technology.Data from the assay component ATG_EGR_CIS was analyzed into 1 assay endpoint. This assay endpoint, ATG_EGR_CIS, was analyzed with bidirectional fitting relative to DMSO as the negative control and baseline of activity. Using a type of inducible reporter, measures of mRNA for gain or loss-of-signal activity can be used to understand the reporter gene at the transcription factor-level as they relate to the gene EGR1. Furthermore, this assay endpoint can be referred to as a primary readout, because this assay has produced multiple assay endpoints where this one serves a reporter gene function. To generalize the intended target to other relatable targets, this assay endpoint is annotated to the dna binding intended target family, where the subfamily is zinc finger.
Human liver HepG2 cells are transiently transfected with multiple reporter transcription units (MRTUs) in 6-well plates using FuGene 6 reagent (Roche; 3 ml FuGene/1 mg DNA). The MRTU constructs are regulated by a cis-regulating element (promoter). […] A major difference between the CIS and TRANS system is that in CIS activities of endogenous TFs are measured, whereas the TRANS assay evaluates changes in activities of exogenous, chimeric NR-Gal4 proteins. […] At the end of 24 hour incubation, total RNA was isolated using TriZol reagent (Invitrogen). The isolated RNA is then reverse-transcribed using oligo(dT) primer and Mo-MLV reverse transcriptase (Invitrogen) with DNAse I (Ambion) treatment for 30 min. The one-tenth of the produced cDNA was amplified by PCR using Taq DNA polymerase (Invitrogen) and two reporter sequence-specific primers. The PCR products were fluorescently labeled by primer extension with 6-arboxyfluorescein (6-FAM) 5'-labeled reporter sequence-specific primer (2 min at 95 C, 20 s at 68 C and 10 min at 72 C) and these products were digested with 5U of HpaI (New England Biolabs) for 2h at 37 C. The fragments were purified using Qiaquick PCR columns (Qiagen), analyzed on an ABI 3130xL genetic analyzer (Applied Biosystems) with peak positions identified by using a set of X-rhodamine (ROX)-labeled MapMarker1000 molecular weight standards (BioVentures). The raw capillary electrophoresis data was processed using Attagraph software (Attagene).

**Q.** Which outcome does the source give for `O=C=NC1CCC(CC2CCC(N=C=O)CC2)CC1` (stereo not given) here?
**A.** inactive

**Q.** For `C=CC(C)(CCC=C(C)C)OC=O` (stereo not given), which outcome is on record?
**A.** inactive

**Q.** With `C=C(C)C(=O)NCCCN(C)C` as the compound, how does the outcome read?
**A.** inactive

**Q.** For `Cc1c(Cl)c(=O)oc2cc(O)ccc12`, which outcome is on record?
**A.** inactive

**Q.** Which outcome does the source give for `CC(=O)O[C@H](CC(=O)[O-])C[N+](C)(C)C` here?
**A.** inactive

**Q.** For `OCc1cccnc1`, which outcome is on record?
**A.** inactive

**Q.** For `Cc1ccc2n[nH]nc2c1`, which outcome is on record?
**A.** inactive

**Q.** For `CC(C)=CCCC(C)=CCCC(C)=CCO`, which outcome is on record?
**A.** inactive

**Q.** Which outcome does the source give for `CCC(=O)/C=C/C1C(C)=CCCC1(C)C` (stereo not given) here?
**A.** inactive

**Q.** For `NCCCCCCN`, which outcome is on record?
**A.** inactive

**Q.** With `COC(=O)OC` as the compound, how does the outcome read?
**A.** inactive

**Q.** Which outcome does the source give for `CCCCCCCCCCC(CO)CCCCCCCC` (stereo not given) here?
**A.** inactive

**Q.** For `c1ccc2[nH]ccc2c1`, which outcome is on record?
**A.** inactive

**Q.** For `C=CC(=O)OCCOCCOCC`, which AC50 is on record?
**A.** 100 µM (active)

**Q.** Which outcome does the source give for `CC(C)OP(=O)(CP(=O)(OC(C)C)OC(C)C)OC(C)C` here?
**A.** inactive

**Q.** With `CC(C)(C)c1n[nH]c(=S)n(N)c1=O` as the compound, how does the outcome read?
**A.** inactive

**Q.** Which outcome does the source give for `CCCCCCCCCCCCN(CCCCCCCCCCCC)CCCCCCCCCCCC` here?
**A.** inactive

**Q.** With `CC1(C)[C@H](C(=O)OCc2cccc(Oc3ccccc3)c2)[C@@H]1C=C(Cl)Cl` as the compound, how does the outcome read?
**A.** inactive

**Q.** For `CC(C)(C#N)c1cc(Cn2cncn2)cc(C(C)(C)C#N)c1`, which outcome is on record?
**A.** inactive

**Q.** Which AC50 does the source give for `O=C1c2ccccc2C(=O)N1SC1CCCCC1` here?
**A.** 65.6 µM (active)

**Q.** Which outcome does the source give for `Cc1ccc(C=O)s1` here?
**A.** inactive

**Q.** Which AC50 does the source give for `BrC1CCC(Br)C(Br)CCC(Br)C(Br)CCC1Br` (stereo not given) here?
**A.** 35.9 µM (active)

**Q.** With `Clc1nc(C(Cl)(Cl)Cl)c(Cl)c(Cl)c1Cl` as the compound, how does the outcome read?
**A.** inactive

**Q.** Which outcome does the source give for `CC1=CCC(O)(C(C)C)CC1` (stereo not given) here?
**A.** inactive

**Q.** For `Sc1nc(S)nc(S)n1`, which outcome is on record?
**A.** inactive

**Q.** For `CCCCN`, which outcome is on record?
**A.** inactive

**Q.** Which outcome does the source give for `N#Cc1ccccc1` here?
**A.** inactive

**Q.** With `OCCOc1cccc(OCCO)c1` as the compound, how does the outcome read?
**A.** inactive

**Q.** Which outcome does the source give for `O=C(O)CCCCCCCC(=O)O` here?
**A.** inactive

**Q.** Which outcome does the source give for `[Ca+2]` here?
**A.** inactive

**Q.** For `CCCCC(CC)COC(=O)/C=C\C(=O)OCC(CC)CCCC` (stereo not given), which outcome is on record?
**A.** inactive

**Q.** For `Nc1cc([N+](=O)[O-])ccc1O`, which outcome is on record?
**A.** inactive

**Q.** With `O=Cc1ccc(Cl)c([N+](=O)[O-])c1` as the compound, how does the AC50 read?
**A.** 129 µM (active)

**Q.** Which outcome does the source give for `CO[Si](C)(OC)c1ccccc1` here?
**A.** inactive

**Q.** Which outcome does the source give for `CCCC(=O)OCCC(C)CCC=C(C)C` (stereo not given) here?
**A.** inactive

**Q.** With `O=C(O)c1cccc([N+](=O)[O-])c1` as the compound, how does the outcome read?
**A.** inactive

**Q.** For `O=S(=O)(O)c1cccc2c(S(=O)(=O)O)cccc12`, which outcome is on record?
**A.** inactive

**Q.** For `COc1ccc(NC(=O)CC(C)=O)cc1`, which outcome is on record?
**A.** inactive

**Q.** With `CNC[C@H](O)c1cccc(O)c1` as the compound, how does the outcome read?
**A.** inactive

**Q.** Which outcome does the source give for `C=C(C)C(=O)O[C@H]1C[C@@H]2CC[C@@]1(C)C2(C)C` here?
**A.** inactive
